Records with an inconclusive call do not appear. A call without a number means that no potency is given here. The source made the active and inactive calls. Calls follow the shape of the dose curve; as a rule, active = well fitted inhibition curve with a large enough effect; inconclusive = small, poorly fitted or top-dose-only effect; inactive = no such curve, though single readings can be large or run the other way.
biological target: Retinaldehyde dehydrogenase 3 (Homo sapiens) (UniProt P47895); assay: qHTS for Inhibitors of the Aldehyde Dehydrogenase Family (ALDH1A3) Primary screen (AID 2061315); conditions: ALDH inhibition qHTS; series mostly up to 56 µM

Structure (SMILES) | Potency | activity change, negative = inhibition
C[C@H]1O[C@@H](O[C@H]2CC[C@]3(C=O)C4CC[C@]5(C)[C@@H](C6=CC(=O)OC6)CC[C@]5(O)[C@@H]4CC[C@]3(O)C2)C[C@@H](O)[C@@H]1O (stereo not given in full) | inactive | –
Cn1cc(Cl)c(C2N=C(Nc3nc4ccccc4o3)NC3=C2C(=O)CCC3)n1 (stereo not given) | inactive | –
Cc1cc(-c2nnc3n2CCCCC3)c(C)n1-c1ccc(C(C)(C)C)cc1 | inactive | –
COc1cccc(CNc2ccc(S(=O)(=O)Nc3cccc(-c4ccccc4)c3)cc2)c1O | inactive | –
Cn1c(-c2ccccc2)c(P(=S)(c2ccccc2)c2ccccc2)c2ccccc21 | inactive | –
C=C1C(=O)OC2/C=C(\COO)CC/C=C(\COC(C)=O)CC(OC(=O)C(C)CC)C12 (stereo not given) | inactive | –
COc1ccc(C23CCC(=O)C=C2N(C)CC3)cc1OC (stereo not given) | inactive | –
O=C(N[C@@H]1N=C(c2ccccc2F)c2cccc3c2N(CC3)C1=O)c1cc2ccccc2[nH]1 | inactive | –
O=C(Nc1ncc(Cc2ccc(C(F)(F)F)cc2)s1)c1cnc(-c2ccccc2)o1 | inactive | –
CC(N[C@H]1C[C@H]1c1ccccc1)c1ccc2c(c1)OCCO2 (stereo not given in full) | inactive | –
CCOc1ccc(CCNC(=O)c2cc3ccncc3n2Cc2cccc(C)c2)cc1OCC | inactive | –
COc1ccc(CCNCc2ccc(OC)c3ccccc23)cc1 | inactive | –
COC1C(O)C(C)OC(OC2C(CO)O[C@@H](O[C@@H]3CC4CCC5C(CC[C@]6(C)[C@@H](C7=CC(=O)OC7)CC[C@]56O)[C@@]4(C)[C@H](OC(C)=O)C3)C(O)C2O)C1O (stereo not given in full) | inactive | –
C=C(CO)C(=O)O[C@H]1CC(=C)[C@@H]2C[C@H](O)C(=C)[C@@H]2[C@H]2OC(=O)C(=C)[C@@H]21 | inactive | –
Cc1ccc2nc(NC3=NC(c4[nH]ncc4Cl)C4=C(CCCC4=O)N3)oc2c1 (stereo not given) | inactive | –
COc1ccc2c3c4n(c2c1)[C@@H](C=C(C)C)OOC(C)(C)C[C@@H]4N1C(=O)[C@@H]2CCCN2C(=O)[C@]1(O)[C@H]3OCC=C(C)C | inactive | –
C[C@]12CC[C@@H](O)C[C@@H]1CC[C@@H]1[C@@H]2CC[C@]2(C)C(=O)[C@@H](Br)C[C@@H]12 | inactive | –
Cc1sc2c(c1C)C(c1ccc(Cl)cc1)=N[C@@H](CC(=O)Nc1ccc(O)cc1)c1nnc(C)n1-2 | inactive | –
Cc1ccccc1C(=O)N1CCc2cc(N3CCC(NC(=O)Cc4ccccc4)C3)ccc21 (stereo not given) | inactive | –
C[C@H]1O[C@@H](O[C@H]2C[C@@H](O)[C@]3(CO)C4C(CC[C@]3(O)C2)[C@@]2(O)CC[C@H](C3=CC(=O)OC3)[C@@]2(C)C[C@H]4O)[C@@H](O)[C@@H](O)[C@H]1O (stereo not given in full) | inactive | –

Structure (SMILES) | Potency | activity change, negative = inhibition
CCCCC1C(=O)NC(=O)N(C2CCCCC2)C1=O (stereo not given) | inactive | –
Cc1nn2c(=O)cc(N3CCNCC3)nc2s1 | inactive | –
C=C(CO)[C@@]12O[C@@H]1[C@@]1(C)C(=CC2=O)CC[C@@H](O)[C@@H]1C | inactive | –
CC(=O)O[C@H]1C[C@@H](C)O[C@H]2O[C@@H]3CC4CC[C@@H]5C(CC[C@]6(C)[C@@H](C7=CC(=O)OC7)CC[C@]56O)[C@@]4(C=O)C[C@H]3O[C@]21O (stereo not given in full) | inactive | –
CCOc1ccc(CCNC(=O)c2cc3ccccc3n2CCN2CCOCC2)cc1OCC | inactive | –
Cn1cc(P(=S)(c2ccccc2)c2ccccc2)c2ccccc21 | inactive | –
CCOc1ccc(CCNC(=O)c2cc3cnccc3n2Cc2cccc(C)c2)cc1OCC | inactive | –
COc1cccc(CNc2ccc(S(=O)(=O)Nc3ccc4ccccc4c3)cc2)c1O | inactive | –
N#Cc1ccc(NC(=O)Nc2nnc(-c3ccncc3)s2)cc1Br | inactive | –
CCC1CN2CCC3(C(=O)Nc4cccc(O)c43)C2CC1/C(=C/OC)C(=O)OC (stereo not given) | inactive | –
Oc1ccc2c(c1)C13CCCC[C@H]1[C@@H](C2)N(CC1CCC1)CC3 | inactive | –
CCOc1ccc(CCNC(=O)c2cc3ncccc3n2Cc2cccc(C)c2)cc1OCC | inactive | –
CO[C@H]1C[C@H](O[C@H]2CC[C@]3(CO)[C@H]4CC[C@]5(C)[C@@H](C6=CC(=O)OC6)CC[C@]5(O)[C@@H]4CC[C@]3(O)C2)O[C@H](C)[C@H]1O | inactive | –
Oc1cccc2cc(N3CCNCC3)cnc12 | inactive | –
Cc1c(P(=S)(c2ccccc2)c2ccccc2)c2ccccc2n1C | inactive | –
Nc1ncnc2c1ncn2[C@@H]1O[C@@H]2COP(O)(=S)O[C@H]2[C@H]1O (stereo not given in full) | – | 2.78% [at 11.2 µM] (inactive)
S=P(c1ccccc1)(c1ccccc1)c1cnc2ccccn12 | inactive | –
CNC(=O)c1cc(C#N)cc(C)c1NC(=O)c1cc(Br)nn1-c1ncccc1Cl | inactive | –
C[C@H]1CC[C@@H]2[C@@H](C)[C@H]3[C@H](C[C@H]4[C@@H]5CC=C6CC(O[C@@H]7O[C@H](CO)[C@@H](O)[C@H](O[C@@H]8O[C@H](CO)[C@@H](O)[C@H](O)[C@H]8O)[C@@H]7O[C@@H]7O[C@@H](C)[C@H](O)[C@@H](O)[C@H]7O)CC[C@]6(C)[C@H]5CC[C@]34C)N2C1 (stereo not given in full) | inactive | –
COc1cccc(CNc2ccc(S(=O)(=O)Nc3nccs3)cc2)c1OC | inactive | –

From PubChem BioAssay (NCATS)
